PubChem BioAssay (NCI)
About 83,000 compounds went through this panel and 20% of them were active in at least one assay; those are over-represented in the sample as a whole.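 Method: cells in 96-well plates; compound added at one concentration; 48 h incubation; percent growth measured; values under 10 scored active.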 Calls of active or inactive are those of the source.

What was measured:
Test in all cases: NCI-60 one-dose screen, 48 h (100 = growth as untreated, 0 = no growth, -100 = all killed)
Conditions in all cases: 10 µM unless noted
RPMI-8226 leukemia = tested on: RPMI-8226 leukemia
OVCAR-8 ovarian = tested on: OVCAR-8 ovarian
OVCAR-5 ovarian = tested on: OVCAR-5 ovarian
OVCAR-4 ovarian = tested on: OVCAR-4 ovarian
SK-OV-3 ovarian = tested on: SK-OV-3 ovarian
IGROV1 ovarian = tested on: IGROV1 ovarian
OVCAR-3 ovarian = tested on: OVCAR-3 ovarian
HS 578T breast = tested on: HS 578T breast
NCI/ADR-RES ovarian = tested on: NCI/ADR-RES ovarian
BT-549 breast = tested on: BT-549 breast
MDA-MB-435 melanoma = tested on: MDA-MB-435 melanoma
SW-620 colon = tested on: SW-620 colon
MCF7 breast = tested on: MCF7 breast
HCT-116 colon = tested on: HCT-116 colon
HCC-2998 colon = tested on: HCC-2998 colon
KM12 colon = tested on: KM12 colon
SR leukemia = tested on: SR leukemia
T-47D breast = tested on: T-47D breast

Measured: growth

COC(=O)c1ccc2oc(NC(=O)c3ccc(N4CCOCC4)c([N+](=O)[O-])c3)nc2c1
inactive: RPMI-8226 leukemia 93.3% | OVCAR-8 ovarian 99% | OVCAR-5 ovarian 92.8% | OVCAR-4 ovarian 91% | SK-OV-3 ovarian 89.8% | IGROV1 ovarian 99.9% | OVCAR-3 ovarian 107% | HS 578T breast 96.9% | NCI/ADR-RES ovarian 103% | BT-549 breast 95.7% | MDA-MB-435 melanoma 107% | SW-620 colon 100% | MCF7 breast 94.1% | HCT-116 colon 93% | HCC-2998 colon 105% | KM12 colon 102%

Clc1ccc(-c2nnc(Cn3ccnc3)o2)cc1
inactive: SR leukemia 94.3% | OVCAR-4 ovarian 102% | SK-OV-3 ovarian 107% | IGROV1 ovarian 108% | OVCAR-3 ovarian 116% | HS 578T breast 95.1% | NCI/ADR-RES ovarian 106% | T-47D breast 100% | BT-549 breast 120% | MDA-MB-435 melanoma 105% | SW-620 colon 98.6% | MCF7 breast 94.4% | HCT-116 colon 90.5% | HCC-2998 colon 110% | KM12 colon 105%

O=C1C(Cl)C(c2ccccc2Cl)N1n1cnnc1 (centres undefined)
inactive: RPMI-8226 leukemia 102% | OVCAR-8 ovarian 96.2% | OVCAR-5 ovarian 91.4% | OVCAR-4 ovarian 97.5% | SK-OV-3 ovarian 77.3% | IGROV1 ovarian 91.5% | OVCAR-3 ovarian 102% | HS 578T breast 87.6% | NCI/ADR-RES ovarian 106% | BT-549 breast 97.3% | MDA-MB-435 melanoma 103% | SW-620 colon 94.5% | MCF7 breast 97.4% | HCT-116 colon 96.4% | HCC-2998 colon 98.4% | KM12 colon 96.9%

CN(C)CCCCNc1ccc(NCCCCN(C)C)c2c1C(=O)c1c(O)ccc(O)c1C2=O
inactive: RPMI-8226 leukemia 53.6% | OVCAR-4 ovarian 64% | SK-OV-3 ovarian 85.6% | OVCAR-3 ovarian 100% | HS 578T breast 92% | T-47D breast 97.1% | BT-549 breast 92% | MDA-MB-435 melanoma 92.7%
active: OVCAR-8 ovarian -73.1% | OVCAR-5 ovarian -86% | IGROV1 ovarian -84.5% | NCI/ADR-RES ovarian -68.8% | SW-620 colon -72.6% | MCF7 breast -81.6% | HCT-116 colon -66.7% | HCC-2998 colon -86% | KM12 colon -89.3%

CCOc1ccc(S(=O)(=O)c2ccc(C)cc2)c2c1no[n+]2[O-]
inactive: RPMI-8226 leukemia 67.9% | OVCAR-8 ovarian 90.7% | OVCAR-5 ovarian 99.1% | OVCAR-4 ovarian 67.5% | SK-OV-3 ovarian 77.4% | OVCAR-3 ovarian 85.2% | HS 578T breast 78.4% | NCI/ADR-RES ovarian 71.8% | T-47D breast 56.4% | MDA-MB-435 melanoma 91.4% | SW-620 colon 100% | MCF7 breast 83.1% | HCT-116 colon 80.4% | HCC-2998 colon 100% | KM12 colon 93.6%

CC1(C)C(=O)/C(=C\c2cccnc2)C[C@]2(C)[C@H]3CC=C4[C@@H]5C[C@@](C)(C(=O)O)CC[C@]5(C)CC[C@@]4(C)[C@]3(C)CC[C@@H]12
inactive: RPMI-8226 leukemia 71.5% | OVCAR-8 ovarian 89.7% | OVCAR-5 ovarian 107% | OVCAR-4 ovarian 90.6% | SK-OV-3 ovarian 94.9% | IGROV1 ovarian 103% | OVCAR-3 ovarian 98.3% | HS 578T breast 99.2% | NCI/ADR-RES ovarian 102% | BT-549 breast 96.6% | MDA-MB-435 melanoma 103% | SW-620 colon 107% | MCF7 breast 87.7% | HCT-116 colon 91.9% | HCC-2998 colon 108% | KM12 colon 99.2%

COc1ccc(-c2cc(-c3ccc(Nc4nc(Nc5ccccc5)nc(Nc5ccc(Cl)cc5)n4)cc3)nc(N)c2C#N)cc1
active: RPMI-8226 leukemia -29.6% | OVCAR-5 ovarian -38.7% | OVCAR-4 ovarian 4.19% | IGROV1 ovarian -18.4% | OVCAR-3 ovarian -96.1% | NCI/ADR-RES ovarian 2.12% | T-47D breast -32% | BT-549 breast -50.6% | MDA-MB-435 melanoma -58.5% | SW-620 colon -45.6% | MCF7 breast -32.7% | HCT-116 colon -88.5% | KM12 colon -12.5%
inactive: OVCAR-8 ovarian 31.9% | SK-OV-3 ovarian 86.8%

C=C1C(=O)O[C@H]2[C@H]1CC/C(COC(=O)/C=C/C(=O)NCc1ccc(Cn3c(=O)sn(-c4ccccc4)c3=O)cc1)=C\CC[C@@]1(C)O[C@@H]21
active: RPMI-8226 leukemia -32.6% | OVCAR-8 ovarian -0.571% | IGROV1 ovarian -25.5% | OVCAR-3 ovarian -77.5% | BT-549 breast -3.27% | MDA-MB-435 melanoma -26.6% | SW-620 colon -64.5% | MCF7 breast 5.01% | HCT-116 colon -79.1%
inactive: OVCAR-5 ovarian 35.4% | OVCAR-4 ovarian 25.7% | SK-OV-3 ovarian 75.8% | HS 578T breast 77.8% | NCI/ADR-RES ovarian 94.1% | HCC-2998 colon 54.4% | KM12 colon 49.1%

CN1CCN(C(=O)[C@@]2(C)CC[C@]3(C)CC[C@]4(C)C(=CC[C@@H]5[C@@]6(C)C/C(=C/c7ccncc7)C(=O)C(C)(C)[C@@H]6CC[C@]54C)[C@@H]3C2)CC1
inactive: RPMI-8226 leukemia 12.8% | OVCAR-8 ovarian 50.9% | OVCAR-5 ovarian 88.2% | OVCAR-4 ovarian 37.9% | SK-OV-3 ovarian 55.2% | IGROV1 ovarian 56.7% | OVCAR-3 ovarian 50.7% | HS 578T breast 54% | NCI/ADR-RES ovarian 62.1% | BT-549 breast 55.6% | MDA-MB-435 melanoma 44.6% | MCF7 breast 23.3% | HCT-116 colon 12% | HCC-2998 colon 58.1% | KM12 colon 36.6%

Nc1ccc(S(=O)(=O)Nc2ccsc2-c2nc(-c3ccccc3)no2)cc1
inactive: RPMI-8226 leukemia 65.8% | OVCAR-8 ovarian 59.7% | OVCAR-5 ovarian 87.5% | OVCAR-4 ovarian 81.9% | SK-OV-3 ovarian 62.3% | IGROV1 ovarian 64.7% | OVCAR-3 ovarian 36.8% | HS 578T breast 56.4% | NCI/ADR-RES ovarian 54.6% | BT-549 breast 59% | SW-620 colon 29.8% | MCF7 breast 55.9% | HCT-116 colon 38.4% | HCC-2998 colon 79.4% | KM12 colon 33.6%
active: MDA-MB-435 melanoma 3.96%

Oc1ccccc1-c1nc2ccccn2c1NCCN1CCOCC1
inactive: RPMI-8226 leukemia 93.2% | OVCAR-8 ovarian 100% | OVCAR-5 ovarian 91.6% | OVCAR-4 ovarian 92.2% | SK-OV-3 ovarian 76.5% | IGROV1 ovarian 103% | OVCAR-3 ovarian 97.3% | HS 578T breast 89.5% | NCI/ADR-RES ovarian 104% | BT-549 breast 99.2% | MDA-MB-435 melanoma 102% | SW-620 colon 94.8% | MCF7 breast 96.7% | HCT-116 colon 93.9% | HCC-2998 colon 101% | KM12 colon 91.2%

O=C1NN(C(=O)c2ccc(O)cc2)C(c2ccccc2)=N/C1=C\c1cn(-c2ccccc2)nc1-c1ccccc1
inactive: RPMI-8226 leukemia 90% | OVCAR-8 ovarian 97.2% | OVCAR-5 ovarian 94% | OVCAR-4 ovarian 95.3% | SK-OV-3 ovarian 92.6% | IGROV1 ovarian 91.5% | OVCAR-3 ovarian 112% | HS 578T breast 99.8% | NCI/ADR-RES ovarian 99.7% | BT-549 breast 94.7% | MDA-MB-435 melanoma 105% | SW-620 colon 110% | MCF7 breast 96% | HCT-116 colon 95.7% | HCC-2998 colon 104% | KM12 colon 98.1%

CN1CCC(=C2c3ccccc3C=Cc3ccccc32)CC1
inactive: RPMI-8226 leukemia 72.7% | OVCAR-8 ovarian 85.4% | OVCAR-5 ovarian 108% | OVCAR-4 ovarian 72.9% | SK-OV-3 ovarian 97.6% | IGROV1 ovarian 72.7% | OVCAR-3 ovarian 104% | NCI/ADR-RES ovarian 75.6% | T-47D breast 72.6% | BT-549 breast 113% | MDA-MB-435 melanoma 80.2% | MCF7 breast 80.5% | HCT-116 colon 66.3% | HCC-2998 colon 92.5% | KM12 colon 94.4%

C=C(CNCCc1ccc(O)cc1)[C@@H]1CC[C@]2(COC3CCCCO3)CC[C@]3(C)[C@H](CC[C@@H]4[C@@]5(C)CCC(N)C(C)(C)[C@@H]5CC[C@]43C)[C@@H]12 (some centres undefined)
active: RPMI-8226 leukemia -64.9% | OVCAR-8 ovarian -61.6% | OVCAR-5 ovarian -90.6% | OVCAR-4 ovarian -77.5% | SK-OV-3 ovarian -95.1% | IGROV1 ovarian -82.1% | OVCAR-3 ovarian -87% | HS 578T breast -49.5% | NCI/ADR-RES ovarian -67.1% | BT-549 breast -70% | MDA-MB-435 melanoma -95% | MCF7 breast -79.8% | HCT-116 colon -91.3% | HCC-2998 colon -84.7% | KM12 colon -85.7%
